The full data set covers some 7,900 targets. This sample favours those with a hit. About 0.6% of all pairs of compound and target were hits.
compound: c1cn2cc(-c3ccc4cn[nH]c4c3)nc(Nc3ccc(N4CCOCC4)cc3)c2n1 [entospletinib]; test: log2 fold change, soluble protein after heating vs DMSO (PISA); higher = thermal stabilisation; K562 cells, 10 uM, 30 min; active = over 0.2 and 3.5 SD of the protein, either way, in both replicates (recomputed)
Summary of the method: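 Thermal stability values are relative to control samples and come from duplicates. They are expressed as log2 fold changes. For measurement, K562 cells (2×10^6 cells/mL) received 10 μM compound for 30 min, and aliquots were heated for 3 min over 48°C-58°C, pooled, and extracted at 4°C in PBS with 0.5% NP-40. Soluble protein, the supernatant after 21,000xg for 90 min, was quantified by TMTpro 16plex LC-MS/MS with equalised channel sums.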

Sequence of UniProt P51665 (P51665 whole entry, looked up): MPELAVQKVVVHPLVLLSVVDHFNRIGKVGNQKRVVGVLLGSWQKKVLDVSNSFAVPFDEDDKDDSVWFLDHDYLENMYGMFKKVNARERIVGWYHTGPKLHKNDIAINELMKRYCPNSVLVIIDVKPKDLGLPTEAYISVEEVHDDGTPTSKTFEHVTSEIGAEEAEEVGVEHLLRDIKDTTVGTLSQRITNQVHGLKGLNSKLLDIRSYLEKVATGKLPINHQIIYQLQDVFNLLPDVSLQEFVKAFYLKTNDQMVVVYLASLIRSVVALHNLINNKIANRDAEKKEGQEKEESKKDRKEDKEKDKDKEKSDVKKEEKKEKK
Sequence of UniProt O95997 (O95997 whole entry, looked up): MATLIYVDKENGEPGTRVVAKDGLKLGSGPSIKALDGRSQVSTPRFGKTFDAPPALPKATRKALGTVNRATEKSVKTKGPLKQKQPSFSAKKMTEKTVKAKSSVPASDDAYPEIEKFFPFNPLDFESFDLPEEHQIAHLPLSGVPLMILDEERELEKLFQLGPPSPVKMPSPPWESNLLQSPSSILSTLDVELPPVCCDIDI
Sequence of UniProt O14974 (O14974 whole entry, looked up): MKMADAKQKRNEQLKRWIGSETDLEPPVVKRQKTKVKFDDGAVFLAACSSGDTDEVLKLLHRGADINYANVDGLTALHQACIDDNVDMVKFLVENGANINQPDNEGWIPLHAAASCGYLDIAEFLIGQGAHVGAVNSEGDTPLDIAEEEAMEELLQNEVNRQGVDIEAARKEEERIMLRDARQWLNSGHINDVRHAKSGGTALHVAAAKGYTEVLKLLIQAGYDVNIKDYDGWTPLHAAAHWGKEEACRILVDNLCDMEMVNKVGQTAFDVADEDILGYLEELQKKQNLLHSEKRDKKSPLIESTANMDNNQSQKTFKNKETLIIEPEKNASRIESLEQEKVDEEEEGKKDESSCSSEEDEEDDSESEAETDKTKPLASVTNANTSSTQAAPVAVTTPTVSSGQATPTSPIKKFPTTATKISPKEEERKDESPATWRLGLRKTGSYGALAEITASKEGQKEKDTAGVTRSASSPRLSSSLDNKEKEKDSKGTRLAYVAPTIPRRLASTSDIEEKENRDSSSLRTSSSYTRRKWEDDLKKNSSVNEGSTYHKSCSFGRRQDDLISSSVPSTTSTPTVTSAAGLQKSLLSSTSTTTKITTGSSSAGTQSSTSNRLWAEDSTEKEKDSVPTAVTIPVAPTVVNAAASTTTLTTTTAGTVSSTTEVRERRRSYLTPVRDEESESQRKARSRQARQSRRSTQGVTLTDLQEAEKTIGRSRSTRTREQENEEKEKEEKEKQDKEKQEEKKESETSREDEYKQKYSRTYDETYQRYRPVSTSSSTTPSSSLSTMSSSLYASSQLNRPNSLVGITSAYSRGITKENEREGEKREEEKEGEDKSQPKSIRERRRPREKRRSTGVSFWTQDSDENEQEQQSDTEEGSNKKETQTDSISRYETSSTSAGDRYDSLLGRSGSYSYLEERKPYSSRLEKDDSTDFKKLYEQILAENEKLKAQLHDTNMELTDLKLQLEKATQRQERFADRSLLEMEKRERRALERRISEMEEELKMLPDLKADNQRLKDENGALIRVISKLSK
Sequence of UniProt Q15008 (Q15008 whole entry, looked up): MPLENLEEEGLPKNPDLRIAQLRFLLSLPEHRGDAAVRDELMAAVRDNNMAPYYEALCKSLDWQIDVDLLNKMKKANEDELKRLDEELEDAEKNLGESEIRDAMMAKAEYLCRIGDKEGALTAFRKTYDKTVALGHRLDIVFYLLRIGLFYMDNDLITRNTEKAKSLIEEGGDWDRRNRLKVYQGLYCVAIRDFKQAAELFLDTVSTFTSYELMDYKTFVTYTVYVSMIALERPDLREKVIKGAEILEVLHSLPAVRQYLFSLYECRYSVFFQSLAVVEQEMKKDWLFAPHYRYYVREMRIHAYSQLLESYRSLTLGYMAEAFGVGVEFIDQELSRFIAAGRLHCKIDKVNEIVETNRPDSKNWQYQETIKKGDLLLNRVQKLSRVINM
Sequence of UniProt Q15257 (Q15257 whole entry, looked up): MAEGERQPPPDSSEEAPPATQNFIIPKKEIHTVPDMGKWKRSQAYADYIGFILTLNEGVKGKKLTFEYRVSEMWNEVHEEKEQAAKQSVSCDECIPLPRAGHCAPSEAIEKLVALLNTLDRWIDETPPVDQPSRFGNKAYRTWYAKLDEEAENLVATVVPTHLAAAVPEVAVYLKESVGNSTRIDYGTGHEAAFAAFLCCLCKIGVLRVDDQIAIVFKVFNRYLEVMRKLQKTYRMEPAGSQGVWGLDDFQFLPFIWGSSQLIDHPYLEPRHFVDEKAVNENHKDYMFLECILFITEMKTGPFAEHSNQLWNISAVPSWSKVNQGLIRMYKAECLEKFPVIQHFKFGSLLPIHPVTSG
Sequence of UniProt Q13200 (Q13200 whole entry, looked up): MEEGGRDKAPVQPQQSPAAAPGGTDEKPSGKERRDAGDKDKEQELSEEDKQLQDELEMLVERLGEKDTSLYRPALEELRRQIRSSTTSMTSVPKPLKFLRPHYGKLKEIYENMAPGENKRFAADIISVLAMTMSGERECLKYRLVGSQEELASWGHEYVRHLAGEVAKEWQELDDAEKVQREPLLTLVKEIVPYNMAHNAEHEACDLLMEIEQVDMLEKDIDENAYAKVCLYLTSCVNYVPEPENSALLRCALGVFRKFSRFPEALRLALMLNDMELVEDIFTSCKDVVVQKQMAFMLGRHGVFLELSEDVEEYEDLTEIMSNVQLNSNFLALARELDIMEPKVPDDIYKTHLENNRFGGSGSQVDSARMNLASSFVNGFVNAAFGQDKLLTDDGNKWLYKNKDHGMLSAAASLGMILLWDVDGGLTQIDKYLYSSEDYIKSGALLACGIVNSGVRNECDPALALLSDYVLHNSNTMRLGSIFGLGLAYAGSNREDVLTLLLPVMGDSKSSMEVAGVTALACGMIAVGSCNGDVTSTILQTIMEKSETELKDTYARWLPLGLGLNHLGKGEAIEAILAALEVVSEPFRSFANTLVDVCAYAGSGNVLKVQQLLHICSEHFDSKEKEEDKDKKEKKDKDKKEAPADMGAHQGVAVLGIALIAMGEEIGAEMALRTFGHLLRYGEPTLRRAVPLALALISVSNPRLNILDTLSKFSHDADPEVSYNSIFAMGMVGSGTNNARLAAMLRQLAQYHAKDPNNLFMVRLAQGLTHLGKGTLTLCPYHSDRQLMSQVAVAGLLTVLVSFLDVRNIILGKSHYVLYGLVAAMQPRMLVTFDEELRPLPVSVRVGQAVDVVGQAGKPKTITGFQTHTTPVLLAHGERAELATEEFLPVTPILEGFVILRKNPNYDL
Sequence of UniProt Q29RF7 (Q29RF7 whole entry, looked up): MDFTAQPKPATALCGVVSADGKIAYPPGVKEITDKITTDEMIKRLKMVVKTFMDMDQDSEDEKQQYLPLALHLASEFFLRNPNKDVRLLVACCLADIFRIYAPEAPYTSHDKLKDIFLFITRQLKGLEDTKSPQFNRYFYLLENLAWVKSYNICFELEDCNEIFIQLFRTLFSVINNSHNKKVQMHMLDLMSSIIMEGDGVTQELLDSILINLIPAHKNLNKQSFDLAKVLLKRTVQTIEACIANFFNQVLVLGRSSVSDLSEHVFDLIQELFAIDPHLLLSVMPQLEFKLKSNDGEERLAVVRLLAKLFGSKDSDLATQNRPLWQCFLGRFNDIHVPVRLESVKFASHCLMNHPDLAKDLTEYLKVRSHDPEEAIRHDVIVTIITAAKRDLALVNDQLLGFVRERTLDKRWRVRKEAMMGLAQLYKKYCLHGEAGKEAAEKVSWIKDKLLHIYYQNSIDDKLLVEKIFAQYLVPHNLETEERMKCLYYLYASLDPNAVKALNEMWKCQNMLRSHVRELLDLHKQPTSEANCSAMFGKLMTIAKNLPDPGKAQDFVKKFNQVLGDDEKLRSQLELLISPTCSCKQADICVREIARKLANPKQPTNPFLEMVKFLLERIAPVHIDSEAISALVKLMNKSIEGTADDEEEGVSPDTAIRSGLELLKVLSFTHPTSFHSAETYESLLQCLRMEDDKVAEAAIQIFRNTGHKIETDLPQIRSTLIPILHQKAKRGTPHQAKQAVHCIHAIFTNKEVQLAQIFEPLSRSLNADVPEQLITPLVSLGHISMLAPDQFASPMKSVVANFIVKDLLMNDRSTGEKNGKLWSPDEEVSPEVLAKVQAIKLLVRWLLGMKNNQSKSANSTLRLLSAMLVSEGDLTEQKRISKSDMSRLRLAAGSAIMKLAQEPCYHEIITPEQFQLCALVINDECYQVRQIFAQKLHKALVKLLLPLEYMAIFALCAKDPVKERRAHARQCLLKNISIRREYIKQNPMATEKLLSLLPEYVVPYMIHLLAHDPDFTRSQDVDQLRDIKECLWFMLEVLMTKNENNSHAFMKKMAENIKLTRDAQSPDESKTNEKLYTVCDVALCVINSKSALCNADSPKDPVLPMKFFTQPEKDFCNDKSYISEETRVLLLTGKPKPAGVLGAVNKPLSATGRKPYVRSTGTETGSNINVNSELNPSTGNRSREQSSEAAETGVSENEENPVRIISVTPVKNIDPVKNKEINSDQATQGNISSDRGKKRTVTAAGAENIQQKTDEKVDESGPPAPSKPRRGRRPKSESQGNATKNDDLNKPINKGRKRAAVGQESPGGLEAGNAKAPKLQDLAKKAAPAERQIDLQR
Sequence of UniProt P62136 (P62136 whole entry, looked up): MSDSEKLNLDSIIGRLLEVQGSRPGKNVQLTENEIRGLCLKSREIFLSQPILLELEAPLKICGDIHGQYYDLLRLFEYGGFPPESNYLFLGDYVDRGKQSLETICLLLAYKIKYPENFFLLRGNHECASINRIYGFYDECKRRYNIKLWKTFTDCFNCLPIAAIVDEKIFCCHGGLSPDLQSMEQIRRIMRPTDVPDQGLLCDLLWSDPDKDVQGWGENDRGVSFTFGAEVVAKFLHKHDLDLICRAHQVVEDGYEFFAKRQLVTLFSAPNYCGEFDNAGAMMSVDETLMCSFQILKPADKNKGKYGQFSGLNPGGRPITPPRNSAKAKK
Sequence of UniProt Q7RTV0 (Q7RTV0 whole entry, looked up): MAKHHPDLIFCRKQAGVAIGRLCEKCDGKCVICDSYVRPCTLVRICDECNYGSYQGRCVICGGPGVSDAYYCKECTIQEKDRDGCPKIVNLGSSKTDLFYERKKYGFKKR

log2 fold change, inactive:
PHF5A (UniProt Q7RTV0) -0.101
POTEI (UniProt P0CG38) -0.074
PCBP2 (UniProt F8VRH0) -0.004
PPP1CA (UniProt P62136) 0.037
PSMD8 (UniProt P48556) 0.012
PRPF38A (UniProt Q8NAV1) 0.036
PRKCD (UniProt Q05655) 0.018
PDLIM7 (UniProt Q9NR12) 0.012
PAN2 (UniProt Q504Q3) -0.151
PITRM1 isoform 2 (UniProt Q5JRX3) -0.103
PSMD2 (UniProt Q13200) -0.002
PIK3CD (UniProt O00329) -0.206
PCBP2 isoform 3 (UniProt Q15366) 0.009
PPP1R35 (UniProt Q8TAP8) -0.04
POLR2C (UniProt P19387) 0.138
POLR2I (UniProt P36954) 0.306
PTRH2 (UniProt Q9Y3E5) 0.019
QRSL1 (UniProt Q9H0R6) -0.008
PSMD6 (UniProt Q15008) 0.058
PIR (UniProt O00625) 0.028
PTTG1 (UniProt O95997) -0.027
PRKAB1 (UniProt Q9Y478) -0.145
PHLDB1 isoform 2 (UniProt Q86UU1) -0.005
QKI (UniProt Q96PU8) 0.065
POLR2D (UniProt O15514) 0.162
PPP1R12A (UniProt O14974) -0.045
PCNT (UniProt O95613) 0.14
PDS5A (UniProt Q29RF7) 0.039
PSMC1 (UniProt P62191) 0.006
PSMD7 (UniProt P51665) 0.064
PPIL1 (UniProt Q9Y3C6) 0.052
PTPA (UniProt Q15257) -0.004
PSMD9 (UniProt O00233) -0.034
RAB11FIP1 (UniProt Q6WKZ4) -0.018
PCYT1A (UniProt P49585) 0.017
PSMB9 (UniProt P28065) -0.251
PURA (UniProt Q00577) 0.176
PDSS2 (UniProt Q86YH6) -0.152

Source: the supplement of paper PMC10849652
